Inconclusive results are not listed. Activity calls are given as the source filed them. Unless noted, the rule behind the calls is not given here.

A short description of test [1]: qHTS profiling of the MIPE4 collection as inhibitors of Plasmodium falciparum (3D7) proliferation (AID 743344).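 Note: scaled between DMSO vehicle wells and 0.29 µM artemisinin as full inhibition.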 The conditions noted are these: P. falciparum 3D7 in erythrocytes, SYBR Green DNA fluorescence, 72 h; at 28.5 µM unless noted. The essentials:
(§1)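 Parasite DNA was quantified by SYBR Green I fluorescence (ex 485, em 535 nm) after overnight lysis in saponin/Triton buffer at room temperature. Cultures at 0.3% parasitemia and 2.5% hematocrit were first exposed to compound for 72 h at 37 C; signals were normalised to artemisinin (0.29 uM) and vehicle wells.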

Test [2] in a line: qHTS profiling of the MIPE4 collection as inhibitors of Plasmodium falciparum (DD2) proliferation (AID 743345). Particulars: P. falciparum Dd2 in erythrocytes, SYBR Green DNA, 72 h; at 28.5 µM unless noted. The essentials: as §1
(In general: Quantitative high-throughput screening tests each substance at several concentrations.)

Test [3] can be described thus: qHTS profiling of the MIPE4 collection as inhibitors of Plasmodium falciparum (DD2) proliferation (Rep 2) (AID 743346). The conditions noted are these: P. falciparum Dd2 in erythrocytes, SYBR Green DNA, 72 h; at 28.5 µM unless noted. The essentials: as §1
Test [4] can be described thus: qHTS profiling of the MIPE4 collection as inhibitors of Plasmodium falciparum (HB3) proliferation (AID 743347).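 Note: plate controls were DMSO vehicle wells for no effect and artemisinin wells for full effect.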 The conditions noted are these: P. falciparum HB3 in erythrocytes, SYBR Green DNA, 72 h; at 28.5 µM unless noted. The essentials: as §1
Test [5] can be described thus: High-throughput drug toxicity screening in the BPDCN cell line Gen2.2 (AID 1224824).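 Note: cells exposed to compounds for 48 h before reading.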 Particulars: Gen2.2 BPDCN cells; at 45.8 µM (top of the series) unless noted. The essentials:
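Gen2.2 cells, 500 per well in phenol red-free RPMI with 10% FBS, exposed to compounds 48 h at 37 C, 5% CO2; viability by CellTiter-Glo luminescence. Percent activity scaled to DMSO (100%) and 9.2 uM bortezomib final (0%).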

The nature of test [6]: High-throughput drug toxicity screening in the BPDCN cell line Cal-1 (AID 1224825). The conditions noted are these: Cal-1 BPDCN cell viability, qHTS; at 45.8 µM (top of the series) unless noted. The essentials:
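CellTiter-Glo luminescence after 48 h compound exposure; percent activity scaled with DMSO as 100% and bortezomib (9.2 uM final) as 0%. Cal-1 cells seeded at 500/well in RPMI, 10% FBS, no phenol red.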

Test [7] can be described thus: qHTS assay for measurement of the activity of small molecule inhibitors on Zika virus induced Caspase-3 activity in human iPSC derived neural progenitor cells (hNPCs) (AID 1224857; active = well fitted curve in the direction sought with a large enough effect; an effect the other way counts as inactive or inconclusive; note: nearly all actives have a fitted effect of over 65% in size; note: potency is the fitted concentration of half-maximal effect). The essentials:
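Values are percent inhibition of virus-induced caspase-3/7 signal, scaled between uninfected cells and ZIKV-infected cells. Infection used 2 FFU/cell for 6 h after 1 h compound exposure.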

Test [8] can be described thus: qHTS assay for measurement of the activity of small molecule inhibitors on Zika virus induced Caspase-3 activity in human astrocytoma cells (AID 1224859; active = well fitted curve in the direction sought with a large enough effect; an effect the other way counts as inactive or inconclusive; note: potency is the fitted concentration of half-maximal effect). Summed up:
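Compound added 1 h pre-infection; ZIKV 2 FFU/cell on SNB-19 cells, 6 h, 37 C/5% CO2. Caspase-Glo 3/7 luminescence; values as % inhibition of ZIKV-induced caspase activity.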

The nature of test [9]: qHTS Screen of the MIPE 4.0 Collection Against Ewings Sarcoma (TC71) (AID 1259253; active = well fitted curve in the direction sought with a large enough effect; an effect the other way counts as inactive or inconclusive; note: potency is the fitted concentration of half-maximal effect; nearly all actives have a fitted effect of over 40% in size). The essentials:
(§2)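 Dose series incubated 48 h with cells in RPMI plus 5% FBS, glutamine and penicillin/streptomycin; cell viability then quantified via CellTiter-Glo.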

Test [10] in a line: qHTS Screen of the MIPE 4.0 Collection Against Ewings Sarcoma (EW8) (AID 1259255; active = well fitted curve in the direction sought with a large enough effect; an effect the other way counts as inactive or inconclusive; note: nearly all actives have a fitted effect of over 35% in size; note: potency is the fitted concentration of half-maximal effect;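 for viability: 100% = DMSO-treated cells and 0% = medium-only wells without cells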). Summed up: as §2
Test [11] is described as follows: qHTS profiling for inhibitors of Plasmodium falciparum (DD2) proliferation (AID 743323). The conditions noted are these: lower = more inhibition; at 28.7 µM (top of the series) unless noted. The essentials: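 SYBR Green fluorescence (ex 485, em 535 nm) of lysed cultures gives parasite DNA content; wells normalized to artemisinin (0.29 uM) and DMSO controls. Infected red cells: 0.3% parasitemia, 2.5% hematocrit, 72 h, 37 C.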

Test [12] can be described thus: qHTS profiling for inhibitors of Plasmodium falciparum (HB3) proliferation (AID 743324; active = well fitted curve in the direction sought with a large enough effect; an effect the other way counts as inactive or inconclusive;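 note: 100% = DMSO vehicle wells and 0% = artemisinin-treated control wells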). Particulars: Plasmodium falciparum HB3 blood-stage proliferation; at 28.7 µM (top of the series) unless noted. Summed up: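 SYBR Green fluorescence (485 ex/535 em) of lysed cultures, incubated overnight at room temperature in the dark, quantifies parasite DNA. Infected erythrocytes at 0.3% parasitemia and 2.5% hematocrit were exposed 72 h; values normalized to DMSO and 0.29 uM artemisinin controls.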

Test [13] can be described thus: qHTS Screen of the MIPE 4.0 Collection Against Ewings Sarcoma (TC32) (AID 1259256; active = well fitted curve in the direction sought with a large enough effect; an effect the other way counts as inactive or inconclusive; note: nearly all actives have a fitted effect of over 45% in size; note: potency is the fitted concentration of half-maximal effect). The essentials: as §2
The nature of test [14]: qHTS assay to identify small molecule inhibitors of chordoma cells - UCH-1 (AID 1259355; active = well fitted curve in the direction sought with a large enough effect; an effect the other way counts as inactive or inconclusive; note: % is set by controls: 0 for no effect and ±100 for the full control effect; nearly all actives have a fitted effect of over 55% in size). Summed up: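 Screening used approved and investigational drugs in 15-point titration against 800 seeded cells per well. A fixed combination of auranofin with camptothecin, doxorubicin, rubitecan and topotecan followed compound addition, and growth was scored by CellTiter-Glo after 48hr.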

Test [15] is described as follows: qHTS assay to identify small molecule inhibitors of chordoma cells - UCH-2 (AID 1259356; active = well fitted curve in the direction sought with a large enough effect; an effect the other way counts as inactive or inconclusive; note: % is set by controls: 0 for no effect and ±100 for the full control effect).

`O=C1CCCC(=O)C1C(=O)c1ccc(C(F)(F)F)cc1[N+](=O)[O-]` yielded a parasite growth, % of DMSO control in test [1] of 90.1%. The parasite growth remaining, % of DMSO control (lower = more inhibition) in test [2] was 103%. For the same compound, the parasite growth, % of control (lower = inhibition) in test [3] turned out to be 114%. Besides, the growth, % of control in test [4] worked out at 93.4%. In addition, the cell viability, % of control (lower = more cytotoxic) in [5] worked out at 124%. In addition, in test [6], the viability (% of control) turned out to be 101%. The Potency entry in test [7], in test [8] and in test [10] was “inactive” each time. In addition, in [9], the Potency is 23.5 µM (active).

The compound `CCCCC(C=O)NC(=O)C(CC(C)C)NC(=O)OCc1ccccc1` (stereo not drawn) returned a parasite growth, % of DMSO control in test [1] of 4.5%. Besides, in [2], the parasite growth remaining, % of DMSO control (lower = more inhibition) came to 8.7%. Besides, the parasite growth, % of control (lower = inhibition) in test [3] was found to be 9.29%. Besides, the growth, % of control in [4] was 4.08%. In addition, in test [5], the cell viability, % of control (lower = more cytotoxic) was determined as 52.9%. Further, the viability (% of control) in test [6] is 62.2%. The Potency entry in test [7] and in [8] was “inactive” throughout. For the same compound, the Potency in test [10] is 11.8 µM (active).

`CN(C)CC[C@H](CSc1ccccc1)Nc1ccc(S(=O)(=O)NC(=O)c2ccc(N3CCN(Cc4ccccc4-c4ccc(Cl)cc4)CC3)cc2)cc1[N+](=O)[O-]` gave an activity, percent of control in test [11] of 9.74%. For the same compound, the remaining proliferation (% of control), lower = more inhibition in test [12] is 41.4%. In addition, the parasite growth, % of DMSO control in test [1] was 34%. The parasite growth remaining, % of DMSO control (lower = more inhibition) in test [2] is 61.7%. The growth, % of control in [4] came out at 4.32%. Besides, the cell viability, % of control (lower = more cytotoxic) in test [5] was 8.88%. For the same compound, the viability (% of control) in test [6] worked out at 4.81%. The Potency entry in [7] and in test [8] was “inactive” throughout. The Potency in test [9] was 16.6 µM (active); in [10], 16.6 µM (active); in test [13] it was 4.18 µM (active).

With `Cc1ccc2c(c1)C(=O)[C@]1(O)CCN(c3ccccc3)C1=N2`, the parasite growth remaining, % of DMSO control (lower = more inhibition) in [2] amounted to 90.7%. Also, the parasite growth, % of control (lower = inhibition) in [3] was 89.8%. The compound further came in with a growth, % of control in [4] of 76.8%. Also, the cell viability, % of control (lower = more cytotoxic) in test [5] is 91%. For the same compound, the viability (% of control) in [6] is 34.3%. The Potency result in [7], in [8] and in test [13] was “inactive” throughout. For the same compound, the Potency in test [10] was 18.7 µM (active).

Compound `N[C@@H](CC(=O)N1CCn2c(nnc2C(F)(F)F)C1)Cc1cc(F)c(F)cc1F` displayed a parasite growth, % of DMSO control in test [1] of 94.7%. For the same compound, the parasite growth remaining, % of DMSO control (lower = more inhibition) in [2] is 104%. Also, in test [3], the parasite growth, % of control (lower = inhibition) is 84.5%. In test [4], the growth, % of control was 104%. Further, the cell viability, % of control (lower = more cytotoxic) in [5] worked out at 162%. Also, in [6], the viability (% of control) was 111%. For the same compound, the Potency result in [7] and in [8] was “inactive” in each case. In addition, the Potency in test [9] is 16.6 µM (active); in test [10], 18.7 µM (active); in test [13] it was 23.5 µM (active).

In test [1], `CC[C@H](CC#N)OC(=O)N[C@@H](C)c1cccc(NC(=O)Nc2ccc(-c3cnco3)c(OC)c2)c1` displayed a parasite growth, % of DMSO control of 12.8%. Besides, in test [3], the parasite growth, % of control (lower = inhibition) was determined as 17.5%. Also, in test [4], the growth, % of control came to 9.12%. Further, in test [5], the cell viability, % of control (lower = more cytotoxic) was determined as 74.3%. Also, in [6], the viability (% of control) came to 18.6%. For the same compound, the Potency entry in [7] and in [8] was “inactive” throughout. For the same compound, the Potency in test [9], in test [10] and in test [13] was 0.469 µM (active) each time.

For `COc1c(C)c2c(c(O)c1CC=C(C)CCC(=O)OCCN1CCOCC1)C(=O)OC2`, the parasite growth remaining, % of DMSO control (lower = more inhibition) in test [2] is 18.6%. Besides, the parasite growth, % of control (lower = inhibition) in test [3] amounted to 15.1%. In test [4], this compound yielded a growth, % of control of 9.76%. The cell viability, % of control (lower = more cytotoxic) in [5] worked out at 164%. Also, the viability (% of control) in test [6] is 13.5%. Besides, the Potency entry in test [7] and in test [8] was “inactive” throughout. Moreover, the figures for the Potency in test [9] and in [13] were 1.48 µM (active) and 1.32 µM (active), respectively. Further, the result in [14] and in [15] was inactive.

With `O=C(C=Cc1ccc(O)cc1)c1ccc(O)cc1O`, in test [1], the parasite growth, % of DMSO control is 19.6%. Also, in test [2], the parasite growth remaining, % of DMSO control (lower = more inhibition) stood at 52.6%. Moreover, the parasite growth, % of control (lower = inhibition) in test [3] is 39.1%. The compound also displayed a growth, % of control in [4] of 15.1%. Further, the cell viability, % of control (lower = more cytotoxic) in [5] was found to be 1.49%. The viability (% of control) in [6] is 4.05%. Also, the Potency in [7] was 1.66 µM (active); in [8], 2.09 µM (active); in test [9] it was 14.8 µM (active); in test [10], 20.9 µM (active); in [13], 16.6 µM (active).
